# Source: paper PMC7862700, “An all-to-all approach to the identification of sequence-specific readers for epigenetic DNA modifications on cytosine”
# Key:
# Assay in all cases: DAPPL (digital affinity profiling via proximity ligation, sequencing); 10 mM Tris-HCl pH 7.5, 50 mM NaCl, 1 mM DTT, 4% glycerol, room temperature, 30 min; GST-TFs on glutathione beads, 16-mer random dsDNA library, 0.1% formaldehyde crosslink after washing; high values mean tight binding
# Conditions in all cases: protein: recombinant; tags: N-terminal GST; dsDNA, one strand shown
# [1] = biological target: T1, FLI1 (Homo sapiens, UniProt Q01543 1-452)
# T1 sequence: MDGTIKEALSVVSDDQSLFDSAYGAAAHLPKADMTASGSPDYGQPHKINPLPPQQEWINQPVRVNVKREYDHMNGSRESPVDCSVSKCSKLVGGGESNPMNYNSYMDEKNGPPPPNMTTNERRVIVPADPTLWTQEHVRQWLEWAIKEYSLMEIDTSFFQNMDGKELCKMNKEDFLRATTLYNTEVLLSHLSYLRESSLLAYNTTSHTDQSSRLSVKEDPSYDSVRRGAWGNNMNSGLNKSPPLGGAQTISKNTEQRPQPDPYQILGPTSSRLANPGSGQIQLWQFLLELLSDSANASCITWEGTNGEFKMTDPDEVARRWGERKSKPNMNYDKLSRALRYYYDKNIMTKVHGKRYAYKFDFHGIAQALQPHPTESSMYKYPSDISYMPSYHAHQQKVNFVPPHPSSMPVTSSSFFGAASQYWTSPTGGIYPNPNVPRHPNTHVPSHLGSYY
# Outline: (§1)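 Human transcription factors fused to GST were expressed in yeast, captured on glutathione beads, given DNA barcodes and pooled with a GST-only negative control. Pools were incubated with 200 nmole of a 16-mer random double-stranded DNA library in Tris/NaCl/DTT/glycerol buffer at room temperature for 30 min. They were then washed, crosslinked with 0.1% formaldehyde, proximity-ligated (BsaI/T4 ligase, 1 h, 37 °C), PCR-amplified and sequenced on an Illumina NextSeq500. Binding signal is each 6-mer's read frequency for a factor divided by its frequency for the GST control.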
# [2] = biological target: T2, ELK1 (Homo sapiens, UniProt P19419 1-428)
# T2 sequence: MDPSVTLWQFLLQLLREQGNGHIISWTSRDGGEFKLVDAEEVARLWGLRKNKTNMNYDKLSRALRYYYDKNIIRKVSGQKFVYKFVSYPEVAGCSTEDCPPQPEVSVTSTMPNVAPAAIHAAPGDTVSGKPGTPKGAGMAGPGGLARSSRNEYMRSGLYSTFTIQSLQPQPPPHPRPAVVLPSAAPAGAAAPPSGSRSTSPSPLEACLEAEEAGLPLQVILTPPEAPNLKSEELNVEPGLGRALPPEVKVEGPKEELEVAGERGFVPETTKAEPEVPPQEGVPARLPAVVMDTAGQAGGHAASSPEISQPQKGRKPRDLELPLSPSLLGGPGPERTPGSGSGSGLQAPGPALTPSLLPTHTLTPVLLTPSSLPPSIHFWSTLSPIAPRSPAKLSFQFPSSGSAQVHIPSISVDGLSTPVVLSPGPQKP
# Outline: as §1
# [3] = biological target: T3, GABPA (Homo sapiens, UniProt Q06546 1-454)
# T3 sequence: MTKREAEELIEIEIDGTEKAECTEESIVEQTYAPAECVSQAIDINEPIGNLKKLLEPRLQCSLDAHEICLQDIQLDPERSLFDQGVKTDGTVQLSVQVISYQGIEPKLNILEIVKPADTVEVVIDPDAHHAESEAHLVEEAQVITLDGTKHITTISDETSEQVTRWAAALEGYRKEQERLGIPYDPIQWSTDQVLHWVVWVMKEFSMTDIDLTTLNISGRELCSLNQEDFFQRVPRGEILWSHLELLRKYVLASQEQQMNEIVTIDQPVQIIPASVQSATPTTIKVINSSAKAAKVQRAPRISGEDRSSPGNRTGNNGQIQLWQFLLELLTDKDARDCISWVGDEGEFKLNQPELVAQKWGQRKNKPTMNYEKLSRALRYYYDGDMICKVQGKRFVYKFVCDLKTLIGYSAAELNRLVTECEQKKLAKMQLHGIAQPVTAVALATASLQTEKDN
# Outline: as §1
# [4] = biological target: T4, ERG (Homo sapiens, UniProt P11308 1-479)
# T4 sequence: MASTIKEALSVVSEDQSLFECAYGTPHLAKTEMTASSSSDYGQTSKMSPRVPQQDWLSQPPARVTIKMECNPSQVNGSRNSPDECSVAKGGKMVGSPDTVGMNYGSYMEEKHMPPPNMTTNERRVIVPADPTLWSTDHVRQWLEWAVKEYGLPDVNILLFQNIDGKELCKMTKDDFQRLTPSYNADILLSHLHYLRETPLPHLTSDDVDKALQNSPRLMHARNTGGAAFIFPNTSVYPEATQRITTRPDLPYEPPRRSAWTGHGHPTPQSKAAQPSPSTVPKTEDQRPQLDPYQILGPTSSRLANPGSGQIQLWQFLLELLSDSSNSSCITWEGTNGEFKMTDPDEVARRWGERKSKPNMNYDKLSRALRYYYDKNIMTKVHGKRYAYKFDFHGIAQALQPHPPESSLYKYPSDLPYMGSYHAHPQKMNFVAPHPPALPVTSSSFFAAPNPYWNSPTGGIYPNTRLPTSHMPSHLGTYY
# Outline: as §1
# [5] = biological target: ELF1 (Homo sapiens, UniProt P32519 1-619)
# Outline: as §1
# [6] = biological target: T5, EHF (Homo sapiens, UniProt Q9NZC4 1-300)
# T5 sequence: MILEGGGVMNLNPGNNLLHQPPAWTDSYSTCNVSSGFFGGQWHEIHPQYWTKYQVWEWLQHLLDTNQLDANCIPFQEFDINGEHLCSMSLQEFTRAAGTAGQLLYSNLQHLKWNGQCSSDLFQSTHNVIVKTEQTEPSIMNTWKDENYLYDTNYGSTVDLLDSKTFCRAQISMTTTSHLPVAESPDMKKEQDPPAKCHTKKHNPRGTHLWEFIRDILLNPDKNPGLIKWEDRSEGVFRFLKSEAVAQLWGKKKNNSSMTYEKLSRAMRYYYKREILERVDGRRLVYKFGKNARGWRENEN
# Outline: as §1
# [7] = biological target: SPI1 (Homo sapiens, UniProt P17947 1-270)
# Outline: as §1
# [8] = biological target: SPIB (Homo sapiens, UniProt Q01892 1-262)
# Outline: as §1
# [9] = biological target: T6, ELK3 (Homo sapiens, UniProt P41970 1-407)
# T6 sequence: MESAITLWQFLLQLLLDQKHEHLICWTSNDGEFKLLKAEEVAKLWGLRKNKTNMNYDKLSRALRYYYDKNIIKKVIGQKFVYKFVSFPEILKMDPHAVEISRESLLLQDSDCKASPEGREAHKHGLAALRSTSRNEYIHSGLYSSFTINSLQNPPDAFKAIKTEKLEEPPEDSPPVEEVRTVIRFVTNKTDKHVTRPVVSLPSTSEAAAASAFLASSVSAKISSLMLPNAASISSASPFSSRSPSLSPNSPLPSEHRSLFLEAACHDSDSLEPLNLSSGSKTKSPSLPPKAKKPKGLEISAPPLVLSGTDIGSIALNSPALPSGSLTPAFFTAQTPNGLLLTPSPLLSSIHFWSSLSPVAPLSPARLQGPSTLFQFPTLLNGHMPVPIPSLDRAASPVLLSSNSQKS
# Outline: as §1
# [10] = biological target: T7, FEV (Homo sapiens, UniProt Q99581 1-238)
# T7 sequence: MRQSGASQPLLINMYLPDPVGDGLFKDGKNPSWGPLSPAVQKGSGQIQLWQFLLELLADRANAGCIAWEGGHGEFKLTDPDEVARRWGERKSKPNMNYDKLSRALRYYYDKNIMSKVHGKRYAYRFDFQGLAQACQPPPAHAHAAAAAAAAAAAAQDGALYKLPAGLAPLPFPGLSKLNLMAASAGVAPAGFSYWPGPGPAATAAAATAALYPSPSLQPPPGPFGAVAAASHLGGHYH
# Outline: as §1
# [11] = biological target: ETV5 (Homo sapiens, UniProt P41161 1-510)
# Outline: as §1
# [12] = biological target: T8, SPIC (Homo sapiens, UniProt Q8N5J4 1-248)
# T8 sequence: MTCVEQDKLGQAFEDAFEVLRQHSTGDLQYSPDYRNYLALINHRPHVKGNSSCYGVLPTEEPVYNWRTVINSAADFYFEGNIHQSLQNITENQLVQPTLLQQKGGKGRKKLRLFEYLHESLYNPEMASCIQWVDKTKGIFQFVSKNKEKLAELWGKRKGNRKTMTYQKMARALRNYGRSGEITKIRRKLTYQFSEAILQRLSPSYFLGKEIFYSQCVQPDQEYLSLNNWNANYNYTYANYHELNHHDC
# Outline: as §1
# [13] = biological target: ELF4 (Homo sapiens, UniProt Q99607 1-663)
# Outline: as §1
# [14] = biological target: T9, ELK4 (Homo sapiens, UniProt P28324-2 1-405)
# T9 sequence: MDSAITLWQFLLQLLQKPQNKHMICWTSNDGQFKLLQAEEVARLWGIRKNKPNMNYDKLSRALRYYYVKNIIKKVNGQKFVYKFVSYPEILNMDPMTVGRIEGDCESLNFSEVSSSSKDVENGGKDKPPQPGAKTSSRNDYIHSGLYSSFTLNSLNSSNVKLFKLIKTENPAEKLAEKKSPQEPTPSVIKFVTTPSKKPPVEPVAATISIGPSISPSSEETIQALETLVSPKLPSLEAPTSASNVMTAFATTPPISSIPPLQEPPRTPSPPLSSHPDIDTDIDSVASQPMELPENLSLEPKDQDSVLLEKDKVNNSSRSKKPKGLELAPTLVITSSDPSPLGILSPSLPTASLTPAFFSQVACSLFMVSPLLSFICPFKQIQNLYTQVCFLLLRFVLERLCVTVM
# Outline: as §1
# [15] = biological target: T10, ETV2 (Homo sapiens, UniProt O00321 1-342)
# T10 sequence: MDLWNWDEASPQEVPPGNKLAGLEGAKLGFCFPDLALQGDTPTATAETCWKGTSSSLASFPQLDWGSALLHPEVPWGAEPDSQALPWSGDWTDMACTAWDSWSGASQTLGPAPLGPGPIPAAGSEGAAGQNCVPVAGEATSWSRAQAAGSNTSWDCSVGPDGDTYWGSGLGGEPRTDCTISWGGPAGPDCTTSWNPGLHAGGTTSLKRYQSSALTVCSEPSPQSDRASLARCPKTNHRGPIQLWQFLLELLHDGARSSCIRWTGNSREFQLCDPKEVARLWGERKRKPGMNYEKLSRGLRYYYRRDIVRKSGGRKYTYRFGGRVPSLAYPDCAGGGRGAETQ
# Outline: as §1
# [16] = biological target: T11, ELF3 (Homo sapiens, UniProt P78545 1-371)
# T11 sequence: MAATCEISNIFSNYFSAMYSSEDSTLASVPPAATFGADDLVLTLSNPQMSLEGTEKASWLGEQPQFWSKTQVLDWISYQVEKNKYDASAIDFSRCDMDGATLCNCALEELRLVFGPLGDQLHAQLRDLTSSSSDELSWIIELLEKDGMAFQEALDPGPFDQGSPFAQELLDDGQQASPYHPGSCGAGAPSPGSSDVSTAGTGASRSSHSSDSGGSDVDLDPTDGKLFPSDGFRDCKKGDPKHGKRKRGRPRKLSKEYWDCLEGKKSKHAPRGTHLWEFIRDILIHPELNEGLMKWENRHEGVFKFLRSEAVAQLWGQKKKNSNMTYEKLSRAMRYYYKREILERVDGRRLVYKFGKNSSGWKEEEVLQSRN
# Outline: as §1
# [17] = biological target: ETV1 (Homo sapiens, UniProt P50549 1-477)
# Outline: as §1
# Chain of SPIB (Q01892 whole entry): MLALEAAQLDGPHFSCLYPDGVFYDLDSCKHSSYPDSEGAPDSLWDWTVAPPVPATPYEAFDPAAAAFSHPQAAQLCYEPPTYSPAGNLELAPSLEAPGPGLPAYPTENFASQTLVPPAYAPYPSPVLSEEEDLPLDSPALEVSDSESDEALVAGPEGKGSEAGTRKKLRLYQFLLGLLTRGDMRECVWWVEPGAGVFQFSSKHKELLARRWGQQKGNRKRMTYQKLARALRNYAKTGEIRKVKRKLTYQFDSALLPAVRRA
# Chain of ELF1 (P32519 whole entry): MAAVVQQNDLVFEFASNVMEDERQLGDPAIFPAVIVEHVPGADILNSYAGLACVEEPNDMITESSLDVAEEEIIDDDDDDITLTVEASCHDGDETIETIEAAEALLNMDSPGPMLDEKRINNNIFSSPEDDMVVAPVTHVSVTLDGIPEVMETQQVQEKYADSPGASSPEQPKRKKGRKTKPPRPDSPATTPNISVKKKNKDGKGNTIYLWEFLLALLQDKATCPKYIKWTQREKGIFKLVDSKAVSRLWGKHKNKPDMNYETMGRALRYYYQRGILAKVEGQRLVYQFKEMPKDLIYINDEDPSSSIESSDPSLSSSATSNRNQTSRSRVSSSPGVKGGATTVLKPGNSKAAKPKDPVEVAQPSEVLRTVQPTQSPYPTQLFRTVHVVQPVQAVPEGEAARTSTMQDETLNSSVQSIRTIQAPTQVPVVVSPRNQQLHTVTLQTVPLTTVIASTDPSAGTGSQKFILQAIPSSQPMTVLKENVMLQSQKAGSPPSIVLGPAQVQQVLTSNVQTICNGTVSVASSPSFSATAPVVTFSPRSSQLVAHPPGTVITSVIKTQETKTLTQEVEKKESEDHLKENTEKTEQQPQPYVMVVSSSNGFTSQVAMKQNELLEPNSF
# Chain of ELF4 (Q99607 whole entry): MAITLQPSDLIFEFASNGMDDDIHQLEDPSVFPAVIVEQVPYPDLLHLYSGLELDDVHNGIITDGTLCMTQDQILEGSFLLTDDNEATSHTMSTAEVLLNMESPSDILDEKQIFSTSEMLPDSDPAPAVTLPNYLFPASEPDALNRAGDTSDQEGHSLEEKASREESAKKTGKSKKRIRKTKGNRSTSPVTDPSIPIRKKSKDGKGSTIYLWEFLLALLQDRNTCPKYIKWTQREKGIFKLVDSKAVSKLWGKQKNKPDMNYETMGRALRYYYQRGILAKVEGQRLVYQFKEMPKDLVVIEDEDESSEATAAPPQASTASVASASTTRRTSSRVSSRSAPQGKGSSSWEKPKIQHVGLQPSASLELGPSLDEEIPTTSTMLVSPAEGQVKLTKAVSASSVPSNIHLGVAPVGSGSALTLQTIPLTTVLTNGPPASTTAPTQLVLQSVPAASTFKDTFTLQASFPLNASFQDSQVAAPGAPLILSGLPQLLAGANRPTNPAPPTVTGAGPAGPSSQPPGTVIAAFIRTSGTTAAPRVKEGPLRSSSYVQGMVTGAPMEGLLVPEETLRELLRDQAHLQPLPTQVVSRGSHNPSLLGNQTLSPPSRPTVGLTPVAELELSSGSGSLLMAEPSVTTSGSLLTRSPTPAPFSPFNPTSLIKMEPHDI
# Chain of ETV1 (P50549 whole entry): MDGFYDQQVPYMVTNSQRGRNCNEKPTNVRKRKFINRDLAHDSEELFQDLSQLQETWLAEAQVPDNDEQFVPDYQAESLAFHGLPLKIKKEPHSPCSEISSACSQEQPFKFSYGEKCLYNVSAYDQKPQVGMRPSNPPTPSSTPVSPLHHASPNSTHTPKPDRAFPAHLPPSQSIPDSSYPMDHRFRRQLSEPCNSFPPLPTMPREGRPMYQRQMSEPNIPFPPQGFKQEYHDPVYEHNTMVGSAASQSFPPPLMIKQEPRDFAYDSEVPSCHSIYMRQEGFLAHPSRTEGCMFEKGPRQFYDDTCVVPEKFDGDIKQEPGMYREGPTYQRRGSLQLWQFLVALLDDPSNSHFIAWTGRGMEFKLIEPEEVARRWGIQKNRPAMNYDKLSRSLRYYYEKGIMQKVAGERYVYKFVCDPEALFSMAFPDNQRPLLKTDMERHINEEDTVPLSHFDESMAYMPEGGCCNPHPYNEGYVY
# Chain of ETV5 (P41161 whole entry): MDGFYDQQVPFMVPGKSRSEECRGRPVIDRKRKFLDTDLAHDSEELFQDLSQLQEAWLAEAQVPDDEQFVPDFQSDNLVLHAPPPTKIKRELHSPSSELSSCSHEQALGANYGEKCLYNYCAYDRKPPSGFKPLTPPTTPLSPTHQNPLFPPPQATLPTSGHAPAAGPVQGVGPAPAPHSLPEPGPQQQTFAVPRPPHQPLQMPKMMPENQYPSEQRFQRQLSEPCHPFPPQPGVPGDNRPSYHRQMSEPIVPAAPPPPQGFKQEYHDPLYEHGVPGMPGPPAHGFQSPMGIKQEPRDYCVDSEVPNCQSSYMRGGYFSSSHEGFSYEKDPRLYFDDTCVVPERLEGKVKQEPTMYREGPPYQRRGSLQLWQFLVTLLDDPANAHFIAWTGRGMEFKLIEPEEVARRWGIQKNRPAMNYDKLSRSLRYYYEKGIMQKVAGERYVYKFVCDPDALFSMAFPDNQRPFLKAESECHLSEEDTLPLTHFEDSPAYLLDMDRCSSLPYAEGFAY
sequence,measurement,setting,value
CCCACC,binding signal,[1],"1.17 fold enrichment (6-mer frequency, TF over GST control)"
same,binding signal,[2],"1.26 fold enrichment (6-mer frequency, TF over GST control)"
same,binding signal,[3],"1.11 fold enrichment (6-mer frequency, TF over GST control)"
same,binding signal,[4],"1.15 fold enrichment (6-mer frequency, TF over GST control)"
same,binding signal,[5],"1.15 fold enrichment (6-mer frequency, TF over GST control)"
same,binding signal,[6],"1.2 fold enrichment (6-mer frequency, TF over GST control)"
same,binding signal,[7],"1.18 fold enrichment (6-mer frequency, TF over GST control)"
same,binding signal,[8],"1.13 fold enrichment (6-mer frequency, TF over GST control)"
same,binding signal,[9],"1.16 fold enrichment (6-mer frequency, TF over GST control)"
same,binding signal,[10],"1.17 fold enrichment (6-mer frequency, TF over GST control)"
same,binding signal,[11],"1.16 fold enrichment (6-mer frequency, TF over GST control)"
same,binding signal,[12],"1.21 fold enrichment (6-mer frequency, TF over GST control)"
same,binding signal,[13],"1.19 fold enrichment (6-mer frequency, TF over GST control)"
same,binding signal,[14],"1.26 fold enrichment (6-mer frequency, TF over GST control)"
same,binding signal,[15],"1.15 fold enrichment (6-mer frequency, TF over GST control)"
same,binding signal,[16],"1.41 fold enrichment (6-mer frequency, TF over GST control)"
same,binding signal,[17],"1.14 fold enrichment (6-mer frequency, TF over GST control)"
